# Screens: PubChem, several laboratories
# CYP2C19 act = activators of human cytochrome P450 2C19. P33261. recombinant CYP2C19, luciferin-H EGE luminescence; stronger effect = higher value; 0 = fully inhibited enzyme, 1 = untreated enzyme. activation factor at 5 µM. 96,000 tested, under 10 active;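 active = activation factor of at least 2 at 5 µM in the primary screen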;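 also: 0 = wells with 2.5 mM tranylcypromine and 1 = vehicle-only wells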
# Cav3 T inh = human Cav3.2 channel inhibition, primary screen; O95180; Cav3.2-expressing cells, Fluo-4 calcium fluorescence FDSS; stronger effect = lower value; B-score at 10 µM; hit rate 4% among 100,000; AID 449739;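 active = single-dose well whose peak fluorescence ratio is a statistical outlier from its plate by either plate-standardised score or position-corrected B-score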
# CYP2C9 activ = CYP2C9 (human) activation. P11712. recombinant CYP2C9, luciferin-H conversion, luminescence; stronger effect = higher value; factor 1 = untreated enzyme, 0 = blocked. activation factor at 5 µM. hit rate 1.4% among 96,000;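 active = activation factor of 2 or more for CYP2C9 at a 5 µM dose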;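 also: 0 = sulfaphenazole-blocked wells and 1 = vehicle-only wells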
# CYP2C19 inh = inhibitors of human CYP2C19. CYP2C19 Supersomes, luciferin-H EGE luminescence, 30 min. inhibition, % at 5 µM. hit rate 21% among 96,000. AID 778;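 active = CYP2C19 inhibition above a set limit at 5 µM in the primary screen, cut at about 50% in these data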;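 also: plate controls were negative control wells for no effect and 2.5 mM tranylcypromine positive control for full effect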
# CYP2C9 inhib = human CYP2C9 inhibition | CYP2C9 Supersomes, luciferin-H conversion, luminescence | P11712 | hit rate 20% among 96,000 | AID 777 | inhibition, % at 5 µM;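 active = blocking of liver enzyme CYP2C9 beyond about 50% at 5 µM, limit read from the data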
# * marks the source's active call; other numbers are inactive results; . = not tested or not shown. Compounds with a hit are over-represented: about 27% of the library has one in this group of screens.
SMILES,CYP2C19 act,Cav3 T inh,CYP2C9 activ,CYP2C19 inh,CYP2C9 inhib
COc1ccc(-c2csc(N(CC3CCCO3)C(=O)c3ccco3)n2)cc1 (configuration not stated),1.1,-1,1,-6,-1
CN1CCN(C(=O)c2cc3c(n(-c4ccccc4)c2=O)CC(C)(C)CC3=O)CC1,1.2,0.34,1.1,-17,-9
COc1ccc(NC(=O)C2=C(C)C(=O)OC23CCC(C)CC3)c(OC)c1 (configuration not stated),0.1,0.031,0.2,87*,77*
O=C(Cn1cnc2ccccc2c1=O)c1ccc2ccccc2c1,0.7,-0.32,0.9,29,13
O=C(CSCc1ccc(F)cc1)Nc1nc2c(s1)CCCC2,0.7,-6.6*,0.6,30,41
O=C(O)CNC(=O)c1ccc(S(=O)(=O)N2CCOCC2)cc1,1,-0.076,1,1,-2
NC(=O)NCc1ccc(Cl)cc1,1.1,1.1,1,-13,-5
O=C(c1ccco1)N1CCN(C(=O)c2ccccc2Oc2ccccc2)CC1,.,-5*,.,.,.
O=C(CN(Cc1ccccc1)S(=O)(=O)c1ccc2c(c1)OCCO2)N/N=C/c1ccc(F)cc1,0.7,.,0.6,30,36
CC1(C)CC(=O)C2=C(C1)Oc1nc3ccccc3cc1C2C(C#N)C#N (configuration not stated),0.7,1.7,0.4,26,60*
CCOC(=O)N1CCN(C(=O)Nc2ccc(Cl)cc2Cl)CC1,0.6,0.34,1,44,2
O=c1c(-c2nnc(SCc3ccc(Cl)cc3)o2)cccn1Cc1ccccc1,0.1,-2,0.6,91*,45
COc1ccc(C(=O)N2c3ccccc3C(=O)OC2c2ccc3c(c2)OCO3)cc1 (configuration not stated),0.2,-2,0.2,83*,81*
C[C@H](NC(=O)c1nc[nH]c1C(=O)N1CCc2ccccc2C1)C(=O)OCc1ccccc1,.,0.18,.,.,.
Cc1cc(NC(=O)CSc2nnc(-c3ccccc3)n2Cc2ccco2)no1,0.8,1.8,1.2,20,-15
c1ccc(-n2cnc3cc(NCc4ccccn4)ccc32)cc1,0.2,1,0.3,85*,74*
Cc1[nH]ccc(=O)c1OC1OC(CO)C(O)C(O)C1O (configuration not stated),.,1.3,.,.,.
CC1CCC(C(=O)NC(C(=O)NCCN2CCC(C)CC2)C(C)C)CC1 (configuration not stated),1.1,0.93,1,-7,2
O=C(NNC1=C(C(=O)C(F)(F)F)CCC1)c1ccc(Cl)cc1,1,-2.4,0.5,2,50*
CC(Sc1nnc(N)s1)C(=O)Nc1ccc(N2CCOCC2)cc1 (configuration not stated),1.1,0.78,1.1,-5,-12
C=CCn1c(SCC(=O)c2cc(C)n(CC3CCCO3)c2C)nnc1-c1ccccc1 (configuration not stated),0.3,0.66,0.9,73*,8
Cc1nc(SCC(=O)NCc2ccco2)nc(C)c1C,0.7,0.79,1.2,28,-19
COc1cc(NS(=O)(=O)c2ccc(N/C=C(\C#N)c3nc4cc(Cl)ccc4o3)cc2)nc(OC)n1,1.1,0.79,0.4,-6,63*
O=C(O)COc1ccc2nsnc2c1Cl,1,.,1.1,-1,-13
Cc1ccc(SCc2noc(C(=O)NCC3CCCO3)c2C(=O)O)cc1C (configuration not stated),0.8,0.51,0.5,16,46
SMILES,CYP2C19 act,Cav3 T inh,CYP2C9 activ,CYP2C19 inh,CYP2C9 inhib
O=C(OCC(=O)N1CCN(C(=O)c2ccco2)CC1)c1ccccc1O,0.5,0.95,0.3,46,72*
CCCC(=O)c1cc(F)c(N2CCOCC2)cc1C,0.5,-0.17,0.6,53*,43
c1ccc(N2CCN(c3nc(NCc4ccco4)c4ccccc4n3)CC2)cc1,0,-2,0.1,96*,91*
C=CCOC(=O)C(C#N)c1nc2ccccc2nc1N1CCC(C(=O)OCC)CC1 (configuration not stated),0.7,-0.83,0.4,26,56*
O=C(CSc1nc2ccccc2c(=O)n1Cc1ccco1)N1CCCCCC1,0.4,-2.4,0.1,58*,95*
C=CCN1C(=O)N(/C=C/C)c2cccc3cccc1c23,0.8,-5*,0.8,18,18
O=C(Cn1nnc(-c2ccccc2)n1)Nc1ccccc1N1CCOCC1,0.4,-1.2,0.3,63*,74*
Nc1c(-c2ccccc2)n[nH]c1-c1ccccc1,0.3,0.31,0.6,75*,40
CC1=[N+]([O-])C(C)(C)C(C)N(O)C1=O (configuration not stated),1.2,0.047,1.1,-16,-12
